Experimental data from PubChem BioAssay AID1159580 (chemical genetic matrix, 2015).
Hit rate of the full screen: of about 5,500 compounds, about 2,000 (36%) were called active. Not shown: some 18% with an inconclusive outcome. No stated cut-off is given here; in the data, active means normalized growth mostly below about 0.91 (no sharp cut-off); inconclusive means no clear call, values can overlap the other calls; inactive means mostly above about 0.92. This is one part of the list.

Assay: chemical genetic growth profiling, strain panel (AID 1159580);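 further: tested at 20 µM; growth read once vehicle control cultures reached saturation at 30 °C; 1 = growth at the plate median or of vehicle wells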
Details: growth OD
[1] = S. cerevisiae deletion strains, locus YDL101C, strain DUN1, stronger effect = lower value
[2] = S. cerevisiae deletion strains, locus YHR030C, strain SLT2, stronger effect = lower value

Measured: normalized growth

O=S(=O)(Nc1cc(Cl)c(Cl)cc1Cl)c1cc(C(F)(F)F)cc(C(F)(F)F)c1
active: [2] 0.71 | S. cerevisiae deletion strains, locus YLR113W, strain HOG1, stronger effect = lower value 0.818 | S. cerevisiae deletion strains, locus YPL256C, strain CLN2, stronger effect = lower value 0.813
inactive: S. cerevisiae deletion strains, locus YAR019C, strain CDC15, stronger effect = lower value 0.957 | S. cerevisiae deletion strains, locus YBL105C, strain PKC1, stronger effect = lower value 0.956 | S. cerevisiae deletion strains, locus YBR135W, strain CKS1, stronger effect = lower value 0.961 | S. cerevisiae deletion strains, locus YBR136W, strain MEC1, stronger effect = lower value 0.954 | S. cerevisiae deletion strains, locus YBR160W, strain CDC28, stronger effect = lower value 0.946 | S. cerevisiae deletion strains, locus YDL017W, strain CDC7, stronger effect = lower value 0.959 | S. cerevisiae deletion strains, locus YDL028C, strain MPS1, stronger effect = lower value 0.962 | [1] 0.972 | S. cerevisiae deletion strains, locus YDL108W, strain KIN28, stronger effect = lower value 0.966 | S. cerevisiae deletion strains, locus YDL132W, strain cdc53, stronger effect = lower value 0.963 | S. cerevisiae deletion strains, locus YDL214C, strain PRR2, stronger effect = lower value 0.924 | S. cerevisiae deletion strains, locus YDR052C, strain DBF4, stronger effect = lower value 0.941 | S. cerevisiae deletion strains, locus YDR054C, strain cdc34, stronger effect = lower value 0.953 | S. cerevisiae deletion strains, locus YDR226W, strain ADK1, stronger effect = lower value 0.956 | S. cerevisiae deletion strains, locus YDR477W, strain SNF1, stronger effect = lower value 0.919 | S. cerevisiae deletion strains, locus YER123W, strain YCK3, stronger effect = lower value 0.882 | S. cerevisiae deletion strains, locus YER133W, strain GLC7, stronger effect = lower value 0.937 | S. cerevisiae deletion strains, locus YFL009W, strain cdc4, stronger effect = lower value 0.959 | S. cerevisiae deletion strains, locus YFL029C, strain CAK1, stronger effect = lower value 0.955 | S. cerevisiae deletion strains, locus YFR003C, strain YPI1, stronger effect = lower value 0.964 | S. cerevisiae deletion strains, locus YFR019W, strain FAB1, stronger effect = lower value 0.916 | S. cerevisiae deletion strains, locus YFR028C, strain CDC14, stronger effect = lower value 0.958 | S. cerevisiae deletion strains, locus YGR040W, strain KSS1, stronger effect = lower value 0.9 | S. cerevisiae deletion strains, locus YGR052W, strain FMP48, stronger effect = lower value 0.913 | S. cerevisiae deletion strains, locus YGR092W, strain DBF2, stronger effect = lower value 0.892 | S. cerevisiae deletion strains, locus YHR079C, strain IRE1, stronger effect = lower value 0.897 | S. cerevisiae deletion strains, locus YHR082C, strain KSP1, stronger effect = lower value 0.899 | S. cerevisiae deletion strains, locus YHR205W, strain SCH9, stronger effect = lower value 0.946 | S. cerevisiae deletion strains, locus YIL147C, strain SLN1, stronger effect = lower value 0.963 | S. cerevisiae deletion strains, locus YJL095W, strain BCK1, stronger effect = lower value 0.963 | S. cerevisiae deletion strains, locus YJL128C, strain PBS2, stronger effect = lower value 0.969 | S. cerevisiae deletion strains, locus YJL157C, strain FAR1, stronger effect = lower value 0.892 | S. cerevisiae deletion strains, locus YJR016C, strain ILV3, stronger effect = lower value 0.968 | S. cerevisiae deletion strains, locus YJR066W, strain TOR1 (second series), stronger effect = lower value 0.92 | S. cerevisiae deletion strains, locus YJR066W, strain TOR1, stronger effect = lower value 0.976 | S. cerevisiae deletion strains, locus YKL048C, strain ELM1, stronger effect = lower value 0.906 | S. cerevisiae deletion strains, locus YKL067W, strain YNK1, stronger effect = lower value 0.935 | S. cerevisiae deletion strains, locus YKL101W, strain HSL1, stronger effect = lower value 0.902 | S. cerevisiae deletion strains, locus YKL193C, strain SDS22, stronger effect = lower value 0.963 | S. cerevisiae deletion strains, locus YKL203C, strain TOR2, stronger effect = lower value 0.955 | S. cerevisiae deletion strains, locus YLR133W, strain CKI1, stronger effect = lower value 0.903 | S. cerevisiae deletion strains, locus YLR403W, strain SFP1, stronger effect = lower value 0.916 | S. cerevisiae deletion strains, locus YML070W, strain DAK1, stronger effect = lower value 0.911 | S. cerevisiae deletion strains, locus YMR001C, strain CDC5, stronger effect = lower value 0.96 | S. cerevisiae deletion strains, locus YMR205C, strain PFK2 (second series), stronger effect = lower value 0.954 | S. cerevisiae deletion strains, locus YMR277W, strain FCP1, stronger effect = lower value 0.963 | S. cerevisiae deletion strains, locus YNL006W, strain LST8, stronger effect = lower value 0.966 | S. cerevisiae deletion strains, locus YNL020C, strain ARK1, stronger effect = lower value 0.89 | S. cerevisiae deletion strains, locus YNL161W, strain CBK1, stronger effect = lower value 0.962 | S. cerevisiae deletion strains, locus YNL183C, strain NPR1, stronger effect = lower value 0.916 | S. cerevisiae deletion strains, locus YNL207W, strain RIO2, stronger effect = lower value 0.948 | S. cerevisiae deletion strains, locus YNL222W, strain SSU72, stronger effect = lower value 0.962 | S. cerevisiae deletion strains, locus YNL307C, strain MCK1 (second series), stronger effect = lower value 0.874 | S. cerevisiae deletion strains, locus YOL078W, strain AVO1, stronger effect = lower value 0.959 | S. cerevisiae deletion strains, locus YOL136C, strain PFK27, stronger effect = lower value 0.871 | S. cerevisiae deletion strains, locus YOR061W, strain CKA2, stronger effect = lower value 0.93 | S. cerevisiae deletion strains, locus YOR119C, strain RIO1, stronger effect = lower value 0.983 | S. cerevisiae deletion strains, locus YOR231W, strain MKK1, stronger effect = lower value 0.913 | S. cerevisiae deletion strains, locus YOR329C, strain SCD5, stronger effect = lower value 0.963 | S. cerevisiae deletion strains, locus YPL031C, strain PHO85, stronger effect = lower value 0.917 | S. cerevisiae deletion strains, locus YPL153C, strain RAD53, stronger effect = lower value 0.921 | S. cerevisiae deletion strains, locus YPL204W, strain HRR25, stronger effect = lower value 0.881 | S. cerevisiae deletion strains, locus YPL209C, strain IPL1, stronger effect = lower value 0.952 | S. cerevisiae deletion strains, locus YPR025C, strain CCL1, stronger effect = lower value 0.962 | S. cerevisiae deletion strains, locus YPR106W, strain ISR1, stronger effect = lower value 0.946 | S. cerevisiae deletion strains, locus YPR111W, strain DBF20, stronger effect = lower value 0.944 | S. cerevisiae deletion strains, strain NNK1, stronger effect = lower value 0.956 | S. cerevisiae deletion strains, strain TSCII, stronger effect = lower value 0.956

O=S(=O)(c1ccc(Cl)cc1)c1cc(C(F)(F)F)cc(C(F)(F)F)c1
inactive: S. cerevisiae deletion strains, locus YAL013W, strain DEP1, stronger effect = lower value 0.978 | S. cerevisiae deletion strains, locus YBR229C, strain ROT2, stronger effect = lower value 0.983 | S. cerevisiae deletion strains, locus YCL061C, strain MRC1, stronger effect = lower value 1 | [1] 1.01 | S. cerevisiae deletion strains, locus YDR150W, strain NUM1, stronger effect = lower value 1.01 | S. cerevisiae deletion strains, locus YEL061C, strain CIN8, stronger effect = lower value 0.963 | S. cerevisiae deletion strains, locus YGR078C, strain PAC10, stronger effect = lower value 0.988 | S. cerevisiae deletion strains, locus YGR229C, strain SMI1, stronger effect = lower value 0.98 | [2] 0.988 | S. cerevisiae deletion strains, locus YHR087W, strain rtc3, stronger effect = lower value 0.986 | S. cerevisiae deletion strains, locus YJL187C, strain SWE1, stronger effect = lower value 0.984 | S. cerevisiae deletion strains, locus YJR043C, strain POL32, stronger effect = lower value 0.989 | S. cerevisiae deletion strains, locus YJR075W, strain HOC1, stronger effect = lower value 0.957 | S. cerevisiae deletion strains, locus YLR039C, strain RIC1, stronger effect = lower value 0.954 | S. cerevisiae deletion strains, locus YLR058C, strain SHM2 (second series), stronger effect = lower value 0.987 | S. cerevisiae deletion strains, locus YLR085C, strain ARP6, stronger effect = lower value 0.935 | S. cerevisiae deletion strains, locus YLR262C, strain YPT6, stronger effect = lower value 0.964 | S. cerevisiae deletion strains, locus YML094W, strain GIM5, stronger effect = lower value 0.978 | S. cerevisiae deletion strains, locus YMR219W, strain ESC1, stronger effect = lower value 0.974 | S. cerevisiae deletion strains, locus YMR263W, strain SAP30, stronger effect = lower value 1 | S. cerevisiae deletion strains, locus YNL128W, strain TEP1, stronger effect = lower value 0.972 | S. cerevisiae deletion strains, locus YNL153C, strain GIM3, stronger effect = lower value 1.01 | S. cerevisiae deletion strains, locus YNL298W, strain CLA4 (second series), stronger effect = lower value 1.03 | S. cerevisiae deletion strains, locus YNL322C, strain KRE1, stronger effect = lower value 0.952 | S. cerevisiae deletion strains, locus YNR030W, strain Alg12, stronger effect = lower value 0.955 | S. cerevisiae deletion strains, locus YOL006C, strain TOP1, stronger effect = lower value 0.97 | S. cerevisiae deletion strains, locus YPL055C, strain LGE1, stronger effect = lower value 1.03 | S. cerevisiae deletion strains, locus YPL241C, strain CIN2, stronger effect = lower value 0.992 | S. cerevisiae deletion strains, locus YPR135W, strain CTF4, stronger effect = lower value 1.08 | S. cerevisiae strains, strain wild type, stronger effect = lower value 0.976
